Rab9 prom act: qHTS Assay for Rab9 Promoter Activators. Huh7 Rab9 promoter-luciferase reporter, luminescence, 24 h. Potency, µM (top dose mostly 9.22 µM), usual class: activators. 320,000 tested, 2.8% active; also: nearly all actives have a fitted effect of over 60% in size
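Rab9 promoter-driven luciferase in stably transfected Huh7 cells; 1500 cells/well rested 2 h, exposed to compound in DMSO for 24 h at 37 °C, 5% CO2. Luminescence read 10 min after adding luciferase reagent at ambient temperature.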
FLuc modulator: qHTS profiling assay for firefly luciferase inhibitor/activator using purifed enzyme and Km concentrations of substrates (counterscreen for miR-21 project); Luciferin 4-monooxygenase (Photinus pyralis), P08659; purified FLuc, Km substrates, luminescence inhibition; Potency, µM (highest dose often 57.5 µM), usual class: inhibitors; 360,000 tested, 6.9% active; AID 588342, 2011; also: nearly all actives have a fitted effect of over 55% in size
Target sequence (P08659 whole entry, looked up): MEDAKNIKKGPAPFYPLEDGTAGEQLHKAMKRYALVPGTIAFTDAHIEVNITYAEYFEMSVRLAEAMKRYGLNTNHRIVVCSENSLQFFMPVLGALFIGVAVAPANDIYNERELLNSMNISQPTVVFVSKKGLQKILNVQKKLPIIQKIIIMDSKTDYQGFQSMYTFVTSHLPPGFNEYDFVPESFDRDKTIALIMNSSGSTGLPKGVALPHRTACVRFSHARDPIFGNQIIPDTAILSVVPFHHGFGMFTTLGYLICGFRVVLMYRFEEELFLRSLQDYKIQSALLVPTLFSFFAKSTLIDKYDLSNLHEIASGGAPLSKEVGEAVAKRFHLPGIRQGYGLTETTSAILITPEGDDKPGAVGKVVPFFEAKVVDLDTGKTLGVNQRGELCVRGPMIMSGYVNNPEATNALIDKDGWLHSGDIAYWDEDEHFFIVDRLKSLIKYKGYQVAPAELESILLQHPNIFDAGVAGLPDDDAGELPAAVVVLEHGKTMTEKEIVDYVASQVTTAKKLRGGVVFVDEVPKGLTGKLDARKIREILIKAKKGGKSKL
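Biochemical qHTS of compounds, final roughly 60 µM downward over six points, against 10 nM purified firefly luciferase using Km concentrations of substrates (10 uM D-luciferin, 10 uM ATP) in Tris acetate pH 7.5 buffer; luminescence output.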
KinaseGlo FLuc: Counterscreen for Luciferase (Kinase-Glo TM) Inhibition; 200,000 tested, 0.28% active; Luciferin 4-monooxygenase (Photuris pensylvanica), Q27757; AID 1379, 2008; Potency, µM (highest dose often 38.3 µM), actives largely listed as inhibitors; Kinase-Glo luciferase, ATP luminescence, 8 min; also: nearly all actives have a fitted effect of over 60% in size
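Luminescence was the read-out, taken after 8-minute incubation at ambient temperature. Luciferase turned over luciferin with 10 uM ATP in imidazole pH 7.2 buffer containing KCl, MgCl2, Tween 20 and BSA.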
SMN2 splice up: qHTS Assay for Enhancers of SMN2 Splice Variant Expression. HEK293 SMN2-luciferase splicing reporter, luminescence, 30-36 h. 210,000 tested, 2.8% active. Potency, µM (highest dose often 46.1 µM), actives largely listed as activators; also: nearly all actives have a fitted effect of over 55% in size
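HEK293 cells carry an SMN2 minigene-luciferase reporter in which exon 7 inclusion puts luciferase in frame. Cells were seeded at 2000 cells/well, attached for 10-12 hours, then exposed to compounds for 30-36 hours at 37C before ONE-Glo luminescence.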
NPC1 prom act: qHTS Assay for NPC1 Promoter Activators. Huh7 NPC1 promoter luciferase reporter, 24 h. Potency, µM (doses to about 9.22 µM), most hits filed as activators. 320,000 tested, 2.4% active; also: nearly all actives have a fitted effect of over 60% in size
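Luminescence read-out of NPC1 promoter-driven luciferase in stably transfected Huh7 cells; compounds delivered in DMSO and left 24 h at 37C, 5% CO2, qHTS titration format.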
ELG1 genotoxic: qHTS screen for small molecules that induce genotoxicity in human embryonic kidney (HEK293T) cells expressing luciferase-tagged ELG1. HEK293T ELG1-luciferase reporter, luminescence, 16 h. Potency, µM (series often up to 46 µM), most hits filed as activators. 330,000 tested, 1.3% active; also: nearly all actives have a fitted effect of over 60% in size
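DMSO vehicle served as control against compound-treated ELG1-luciferase HEK293T cells; exposure lasted 16 hr at 37 °C and 5% CO2, followed by ONE-Glo luminescence detection after 30 min.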
Numbers stand for hits; [ ] = another dose, or the depositor's remark. Compounds with a hit are over-represented: about 7.4% of the library has one in this group of screens. Calls follow the shape of the dose curve; as a rule, active = well fitted curve in the direction sought with a large enough effect; inconclusive = small, poorly fitted or top-dose-only effect, or another doubt; inactive = no such curve, though single readings can be large; an effect the other way counts as inactive or inconclusive.

`Cc1cccc(C(=O)Oc2c(Sc3ccccc3)c(C)nn2C(C)(C)C)c1` gave FLuc modulator inactive and SMN2 splice up inactive.
O=C(O)/C=C/C(=O)NNC(=O)c1cc(-c2ccccc2)n[nH]1 was read as Rab9 prom act inactive, FLuc modulator 10.7µM, KinaseGlo FLuc inactive, SMN2 splice up inactive, NPC1 prom act inactive and ELG1 genotoxic inactive.
COC(=O)Cc1nc(NC(=O)c2cccs2)sc1C was read as Rab9 prom act inconclusive, FLuc modulator 17µM, NPC1 prom act inconclusive and ELG1 genotoxic inactive.
For O=C(/C=C/c1ccccc1[N+](=O)[O-])Nc1ccccc1 the results were Rab9 prom act 0.71µM, FLuc modulator 6µM, KinaseGlo FLuc inactive, SMN2 splice up 14µM, NPC1 prom act 2µM and ELG1 genotoxic inconclusive.
`CSc1nc(-c2ccccc2)c(C#N)c(=O)[nH]1` gave Rab9 prom act inactive, FLuc modulator inactive, NPC1 prom act inactive and ELG1 genotoxic inactive.
Screening CCCCNC(=O)c1ccc(NC(=O)C2CCCO2)cc1 (stereo not drawn) returned Rab9 prom act inactive, FLuc modulator inactive, KinaseGlo FLuc inactive, SMN2 splice up inactive, NPC1 prom act inactive and ELG1 genotoxic inactive.
For O=C(c1cc(COc2ccc(F)cc2F)on1)N1C[C@H]2CC[C@H]1C2 the results were Rab9 prom act inconclusive, FLuc modulator inconclusive, NPC1 prom act inactive and ELG1 genotoxic inactive.
`Cc1csc(NC(=O)Cc2c(F)cccc2Cl)n1` gave Rab9 prom act 3.16µM, FLuc modulator inconclusive, NPC1 prom act 3.55µM and ELG1 genotoxic inconclusive.
CCn1c(O)c(N=NC(=O)c2cccs2)c2ccccc21 was read as Rab9 prom act inactive, FLuc modulator 17µM, KinaseGlo FLuc inactive, SMN2 splice up inactive, NPC1 prom act inconclusive and ELG1 genotoxic inactive.
For O=C(NCCN1CCOCC1)c1cc(-c2ccc(Cl)cc2Cl)on1 the results were Rab9 prom act inactive, FLuc modulator 11µM, NPC1 prom act inactive and ELG1 genotoxic inactive.
Screening COc1ccccc1C(=O)Nc1nc2ccccc2s1 returned Rab9 prom act inconclusive, FLuc modulator 0.107µM, NPC1 prom act 2.24µM and ELG1 genotoxic inconclusive.
`CC(C)(C)c1cc(NC(=O)Nc2ccccc2OC(F)(F)F)no1` gave Rab9 prom act inactive, FLuc modulator inactive, NPC1 prom act inactive and ELG1 genotoxic inactive.
Screening Cc1ccc(N2CCN(Cc3nnc(-c4ccccc4F)o3)CC2)c(C)c1 returned FLuc modulator inactive and SMN2 splice up inactive.
`CCn1cnc2cc(NS(=O)(=O)c3ccc(OC)c(OC)c3)ccc21` gave Rab9 prom act inactive, FLuc modulator inactive, NPC1 prom act inactive and ELG1 genotoxic inactive.
O=C(c1cnn(-c2cccc(F)c2)c1)c1ccccc1O was read as Rab9 prom act inactive[1.84 µM], FLuc modulator 3.8µM, NPC1 prom act inconclusive and ELG1 genotoxic inconclusive.
For CCCC(=O)Oc1cccc(C2NC(=O)c3ccccc3O2)c1 (stereo not drawn) the results were Rab9 prom act inactive, FLuc modulator inactive, NPC1 prom act inactive and ELG1 genotoxic inactive.
For CCN(C(=O)Cn1c(=O)n(Cc2ccccc2)c(=O)c2c1c1cc(OC)ccc1n2C)c1ccccc1 the results were FLuc modulator inactive.
`CC(=O)Nc1ccc(/C(C)=N/NC(=O)c2ccncc2)cc1` gave Rab9 prom act inactive, FLuc modulator inactive, KinaseGlo FLuc inactive, SMN2 splice up inactive, NPC1 prom act inactive and ELG1 genotoxic inactive.
`c1ccc(-c2ccc(-c3nc(-c4ccncc4)no3)cc2)cc1` gave Rab9 prom act 0.14µM, FLuc modulator 0.6µM, KinaseGlo FLuc inactive, SMN2 splice up inconclusive, NPC1 prom act inconclusive and ELG1 genotoxic 1.6µM.
CCCCCCCC1=Cc2ccccc2C(C(C(=O)OC)C(=O)OC)N1C(=O)OC (stereo not drawn) was read as KinaseGlo FLuc inactive[7.66 µM] and SMN2 splice up inactive[9.22 µM].
Screening CCC(=O)CCC(=O)c1ccc2ccccc2c1 returned Rab9 prom act inconclusive, FLuc modulator 15µM, KinaseGlo FLuc inactive, SMN2 splice up 14µM, NPC1 prom act inconclusive and ELG1 genotoxic inconclusive.
Screening Cn1cccc1/C=N/n1cnnc1 returned Rab9 prom act inactive, FLuc modulator inactive, KinaseGlo FLuc inactive, SMN2 splice up 22µM, NPC1 prom act inactive and ELG1 genotoxic inactive.
`COc1ccc(Oc2nccc(-c3ccccc3)c2C#N)cc1` gave Rab9 prom act inconclusive, FLuc modulator 12µM, KinaseGlo FLuc inactive, SMN2 splice up inactive, NPC1 prom act inconclusive and ELG1 genotoxic inactive.
COC(=O)c1sccc1NC(=O)CC1C(=O)NCCN1C(=O)Nc1cc(Cl)ccc1OC (stereo not drawn) was read as Rab9 prom act inactive, FLuc modulator inactive, NPC1 prom act inactive and ELG1 genotoxic inactive.
`Cc1nnc(NC(=O)c2oc3ccccc3c2C)s1` gave Rab9 prom act 3.98µM, FLuc modulator 3.01µM, NPC1 prom act 4.47µM and ELG1 genotoxic 18.3µM.
For CC(=O)Nc1ccc(C(=O)c2ccccc2)cc1 the results were Rab9 prom act inactive, FLuc modulator inactive, NPC1 prom act inactive and ELG1 genotoxic inactive.
`NS(=O)(=O)c1ccc(NC(=O)COc2cccc3ccccc23)cc1` gave Rab9 prom act inactive, FLuc modulator inactive, NPC1 prom act inactive and ELG1 genotoxic inactive.
For CCN(C(=O)CN1CCCCC1C)c1c(N)n(Cc2ccccc2)c(=O)[nH]c1=O (stereo not drawn) the results were Rab9 prom act inactive, NPC1 prom act inactive and ELG1 genotoxic inactive.
O=C(/C(C=Nc1ccc(Br)cc1)=C(/O)c1ccco1)C(F)(F)F was read as Rab9 prom act 3.2µM, FLuc modulator 6µM, KinaseGlo FLuc inactive, SMN2 splice up 14µM, NPC1 prom act inconclusive and ELG1 genotoxic inconclusive.
`COc1cccc(C(=O)NCCC2=CCCCC2)c1OC` gave Rab9 prom act 4µM, FLuc modulator inactive[2.3 µM], KinaseGlo FLuc inactive, SMN2 splice up 13µM, NPC1 prom act inconclusive and ELG1 genotoxic inconclusive.
For COc1ccc(-c2cn(Cc3ccc(C)cc3)nn2)cc1 the results were Rab9 prom act 2.82µM, FLuc modulator inconclusive, NPC1 prom act 3.98µM and ELG1 genotoxic inconclusive.
`C=CCSC1=N/C(=C\c2ccsc2)C(=O)S1` gave Rab9 prom act inactive, FLuc modulator inconclusive, KinaseGlo FLuc inactive, SMN2 splice up inactive, NPC1 prom act inactive and ELG1 genotoxic inactive.
